± gives the standard deviation of the averaged measurements.
What was measured:
DLD1 [1] = assay: cell viability (CellTiter-Glo) relative to plate median (fraction of plate median); higher = more viable cells; details: 10 µM, treatment time 24 h
Method in brief: (§1)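 Reporter and viability luminescence were measured in colorectal cancer cells stably carrying lentiviral TCF/Wnt firefly luciferase reporters. The cells were exposed to kinase inhibitor library compounds at a final 10 µM for 24 h, starting 24 h after seeding in 384-well plates. Each well was normalised to the plate median (webcellHTS2, additive, no log transformation), and two independent replicates were averaged.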

HCT116 [2] = assay: as above; details: 10 µM; treatment time 24 h; reporter: TCF4/Wnt
Method in brief: as §1

SW480 [3] = assay: as above; details: 10 µM; treatment time 24 h; reporter: 7TFP
Method in brief: as §1

DLD1 [4] = assay: TCF/Wnt firefly luciferase reporter signal relative to plate median (fraction of plate median); higher = higher Wnt reporter signal; details: 10 µM, treatment time 24 h
Method in brief: as §1

HCT116 [5] = assay: as above; details: 10 µM; treatment time 24 h; reporter: TCF4/Wnt
Method in brief: as §1

SW480 [6] = assay: as above; details: 10 µM; treatment time 24 h; reporter: 7TFP
Method in brief: as §1

Row | Compound | cell viability (DLD1 [1]; reporter: 7TFP) | cell viability (DLD1 [1]; reporter: TCF4/Wnt) | cell viability (HCT116 [2]) | cell viability (SW480 [3]) | TCF/Wnt firefly luciferase reporter signal (DLD1 [4]; reporter: 7TFP) | TCF/Wnt firefly luciferase reporter signal (DLD1 [4]; reporter: TCF4/Wnt) | TCF/Wnt firefly luciferase reporter signal (HCT116 [5]) | TCF/Wnt firefly luciferase reporter signal (SW480 [6])
1 | CN(C)Cc1cccc(N=C(c2ccccc2)c2c(O)[nH]c3cc(C(=O)N(C)C)ccc23)c1 | 1.13 ± 0.057 | 0.947 ± 0.0014 | 1.13 ± 0.099 | 1.19 ± 0.035 | 0.966 ± 0.12 | 0.85 ± 0.061 | 1.11 ± 0.16 | 1.11 ± 0.014
2 | C=CC(=O)Nc1cccc(Sc2nc(Nc3ccc(N4CCN(C)CC4)cc3)ncc2Cl)c1 | 1.1 ± 0.035 | 1.02 ± 0.15 | 1.02 | 1.195 ± 0.0071 | 1.79 ± 0.25 | 1.15 ± 0.22 | 1.64 ± 0.67 | 1.32 ± 0.58
3 | CC[C@@H]1C(=O)N(C)c2cnc(Nc3ccc(C(=O)NC4CCN(C)CC4)cc3OC)nc2N1C1CCCC1 | 0.736 ± 0.16 | 0.863 ± 0.04 | 0.56 ± 0.13 | 0.897 ± 0.067 | 1.97 ± 0.2 | 2.25 ± 0.078 | 0.983 ± 0.93 | 1.36 ± 0.48
4 | C=CC(=O)Nc1cccc(Oc2nc(Nc3ccc(N4CCN(C)CC4)cc3)ncc2Cl)c1 | 0.968 ± 0.045 | 1.045 ± 0.0071 | 0.894 ± 0.16 | 1.07 ± 0.085 | 0.79 ± 0.067 | 0.969 ± 0.12 | 1.18 ± 0.42 | 0.834 ± 0.39
5 | C[C@@H](Oc1cc(-c2cnn(C3CCNCC3)c2)cnc1N)c1c(Cl)ccc(F)c1Cl | 0.882 ± 0.067 | 1.04 ± 0.042 | 0.674 ± 0.1 | 0.996 ± 0.048 | 0.833 ± 0.16 | 0.831 ± 0.077 | 0.978 ± 0.29 | 0.682 ± 0.15
6 | C=CC(=O)Nc1cccc(Oc2nc(Nc3ccc(N4CCN(C)CC4)cc3OC)ncc2Cl)c1 | 1.24 ± 0.014 | 1.08 ± 0.042 | 1.14 ± 0.05 | 0.922 ± 0.064 | 1.16 ± 0.078 | 1.05 ± 0.05 | 0.722 ± 0.55 | 0.71 ± 0.31
7 | CCn1c(-c2nonc2N)nc2c(C#CC(C)(C)O)ncc(OC[C@H]3CCCNC3)c21 | 0.909 ± 0.074 | 0.954 ± 0.065 | 0.805 ± 0.0057 | 1.04 ± 0.05 | 1.05 ± 0.55 | 1.22 ± 0.26 | 1.65 ± 0.41 | 1.39 ± 0.23
8 | Cc1ccc(NC(=O)c2cccc(N(C)C)c2)cc1NC(=O)c1ccc(O)cc1 | 1.11 ± 0.16 | 1.095 ± 0.0071 | 1.23 ± 0.11 | 0.907 ± 0.033 | 1.07 ± 0.092 | 1.12 ± 0.014 | 1.04 ± 0.035 | 0.955 ± 0.092
9 | COCCOc1ccc2c(c1)ncn2-c1ccc2cccc(N3CCC(N)CC3)c2n1 | 0.954 ± 0.11 | 1.14 ± 0.12 | 0.556 ± 0.16 | 1.05 ± 0.082 | 1.54 ± 0.16 | 2.17 ± 0.41 | 0.422 ± 0.12 | 1.71 ± 0.26
10 | CC[C@@H]1C(=O)N(C)c2cnc(Nc3ccc(C(=O)N[C@H]4CC[C@H](N5CCN(CC6CC6)CC5)CC4)cc3OC)nc2N1C(C)C [BI6727 (Volasertib)] | 0.744 ± 0.32 | 0.894 ± 0.071 | 0.554 ± 0.18 | 0.995 ± 0.16 | 1.68 ± 0.18 | 1.98 ± 0.49 | 0.866 ± 0.0085 | 1.39 ± 0.27
11 | COc1cc2ncnc(Nc3ccc(F)c(Cl)c3)c2cc1NC(=O)/C=C/CN1CCCCC1 | 0.875 ± 0.16 | 1 ± 0.12 | 0.993 ± 0.024 | 1.16 ± 0.16 | 0.615 ± 0.035 | 0.531 ± 0.092 | 0.548 ± 0.0014 | 0.935 ± 0.071
12 | CCCCOc1c(C(=O)c2c(F)cc(C)cc2F)c[nH]c2nncc1-2 | 1.075 ± 0.0071 | 1.02 | 1.13 ± 0.085 | 0.862 ± 0.067 | 0.489 ± 0.005 | 0.617 ± 0.071 | 0.879 ± 0.098 | 0.391 ± 0.12
13 | O=C(NOCC1CC1)c1ccc(F)c(F)c1Nc1ccc(I)cc1Cl | 1.19 ± 0.028 | 1.065 ± 0.0071 | 1.11 ± 0.028 | 1.1 ± 0.11 | 1.2 ± 0.042 | 1.04 ± 0.23 | 0.9945 ± 0.0078 | 1.16 ± 0.32
14 | CC(C)NC[C@@H](C(=O)N1CCN(c2ncnc3c2[C@H](C)C[C@H]3O)CC1)c1ccc(Cl)cc1 | 0.947 ± 0.031 | 1.1 ± 0.021 | 0.917 ± 0.0092 | 1.04 ± 0.042 | 0.922 ± 0.029 | 0.951 ± 0.31 | 1.08 ± 0.27 | 0.999 ± 0.016
15 | Cc1c(CN2CCN(C(=O)[C@H](C)O)CC2)sc2c(N3CCOCC3)nc(-c3cnc(N)nc3)nc12 | 0.999 ± 0.13 | 0.9185 ± 0.0064 | 0.679 ± 0.16 | 1.1 ± 0.092 | 0.287 ± 0.056 | 0.419 ± 0.11 | 0.577 ± 0.21 | 0.764 ± 0.017
16 | CS(=O)(=O)CCNCc1ccc(-c2ccc3ncnc(Nc4ccc(OCc5cccc(F)c5)c(Cl)c4)c3c2)o1 [Lapatinib Ditosylate (Tykerb)] | 1.06 ± 0.078 | 1.02 ± 0.03 | 0.972 ± 0.04 | 0.913 ± 0.035 | 1.27 ± 0.078 | 1.1 ± 0.042 | 1.25 ± 0.18 | 1.16 ± 0.057
17 | COc1cc(CCc2cc(NC(=O)c3ccc(N4CC(C)NC(C)C4)cc3)n[nH]2)cc(OC)c1 (stereo unspecified) | 0.967 ± 0.1 | 0.951 ± 0.04 | 1.04 ± 0.058 | 1.07 ± 0.05 | 0.794 ± 0.042 | 0.718 ± 0.011 | 0.502 ± 0.34 | 0.93 ± 0.099
18 | Clc1ccc(C2(c3ccc(-c4cn[nH]c4)cc3)CCNCC2)cc1 | 1.01 ± 0.025 | 1.08 ± 0.028 | 1.03 ± 0.13 | 1.15 ± 0.057 | 1.13 ± 0.13 | 0.883 ± 0.11 | 0.871 ± 0.024 | 1.33 ± 0.021
19 | C[C@@H]1CN(CC(=O)Nc2ccc3c(c2)Cc2cccc(-c4cc(=O)cc(N5CCOCC5)o4)c2S3)C[C@H](C)O1 | 0.7975 ± 0.00071 | 0.878 ± 0.043 | 0.957 ± 0.012 | 0.952 ± 0.058 | 1.3 ± 0.092 | 1.32 ± 0.11 | 1.33 ± 0.66 | 1.23 ± 0.071
20 | O=C(Cc1ccc(-c2ccc(OCCN3CCOCC3)cc2)cn1)NCc1ccccc1 | 0.891 ± 0.0014 | 1.005 ± 0.0071 | 0.745 ± 0.26 | 1.145 ± 0.0071 | 0.57 ± 0.038 | 0.908 ± 0.26 | 0.171 ± 0.0021 | 0.791 ± 0.047
21 | O=c1cc(N2CCOCC2)oc2c(-c3ccccc3)cccc12 | 1 ± 0.092 | 1.065 ± 0.0071 | 1.11 ± 0.021 | 0.963 ± 0.033 | 1.11 ± 0.078 | 1.15 ± 0.21 | 1.62 ± 0.3 | 1.15 ± 0.05
22 | COC(=O)Nc1ccc(-c2nc(N3CCOCC3)c3cnn(C4CCN(C(=O)OC)CC4)c3n2)cc1 | 1.13 ± 0.014 | 1.13 ± 0.028 | 1.105 ± 0.0071 | 1.11 ± 0.028 | 1.07 ± 0.057 | 0.973 ± 0.053 | 1.23 ± 0.12 | 1.11 ± 0.085

From the supplement of paper PMC6522484
